# Source: ChEMBL document CHEMBL3433997, “St. Jude Leishmania screening dataset” (2016)
# Target: Glucose transporter (Leishmania mexicana) (UniProt O61059)
# Assay: ST_JUDE_LEISH: Cytotoxicity at 2uM final concentration against transgenic Leishmania Mexicana promastigotes LmGT2 that are glucose transport deficient and complemented with the L. Mexicana glucose transporter 2. Activity is measured by DNA content using SYBR green in vitro
# Format: functional
row,SMILES,inhibition [%]
1,CCc1ccc(C(=O)Nc2cccc(CN3CCCN(Cc4ccc(O)cc4)CC3)c2)cc1,3.01
2,COc1ccc(C2CC(=O)C3=C(C2)NC(C)=C(C(=O)OC2CCCC2)C3c2ccc(O)cc2)cc1OC (stereo not given),0.39
3,COc1ccc(Cn2c(=O)[nH]c3cc(C(=O)NC4CCN(Cc5ccccc5)CC4)ccc3c2=O)cc1,2.59
4,CN(C)CCCOc1c(C(C)(C)C)cc(-c2cc(C(C)(C)C)c(OCCCN(C)C)c(C(C)(C)C)c2)cc1C(C)(C)C,3.12
5,O=C(Nc1ccc(Cl)cc1)Nc1ccc(OCC(O)CN2CCCCC2)cc1 (stereo not given),7.64
6,COc1ccc(Nc2nc(N/N=C/c3cc(Br)ccc3O)nc(Nc3ccc([N+](=O)[O-])cc3)n2)cc1,1.51
7,Cc1onc(-c2c(F)cccc2Cl)c1C(=O)Nc1ccccc1I,2.12
8,Cc1cc(NC(=O)Nc2ccc(C(C)C)cc2)c2ccccc2n1,-0.45
9,CC(C)(C)C(=O)N1CCN(c2ccc([N+](=O)[O-])c(NC3CC3)c2)CC1,2.27
10,CCNc1cc(C(=O)N[C@@H](Cc2ccco2)[C@H](O)CNC2CCCCC2)cc(N2CCCCS2(=O)=O)c1,2.15
11,CC(=O)Nc1nc(C(=O)Nc2ccc(-c3cccc(-c4nc5cccc(C)c5[nH]4)c3)cc2)cs1,5.38
12,COc1cc2nc(N(C)Cc3cccc(I)c3)nc(N)c2cc1OC,1.56
13,CNC(=O)NC1=NC(C)(C)N(OCc2ccc(Cl)c(Cl)c2)C(NC(=O)NC)=N1,0.39
14,Cc1cc(Nc2cccc(C(F)(F)F)c2)nc(N)n1,1.19
15,COc1ccc(CNC(=O)c2cnc3c(O)cccc3c2Nc2cccc(NC(=O)c3ccc(-c4ccccc4)cc3)c2)cc1,64.3
